How the values were obtained:
[1] = biological target: PEG-3 (UniProt Q6IN02); experiment: Peg3 promoter luciferase inhibitors, potency, dose response, cell-based, HeLa, CREF/GAPDH counter-screen panel (AID 624167); settings: CREF/GAPDH counter-screens; HeLa PEG-Prom luciferase reporter, overnight, run 1, dose range 1, at 100 µM (top of the series) unless noted
[2] = biological target: PEG-3 (UniProt Q6IN02); experiment: as above; settings: CREF/GAPDH counter-screens; HeLa PEG-Prom luciferase reporter, overnight, run 2, dose range 1, at 100 µM (top of the series) unless noted

PEG-3, sequence (Q6IN02 whole entry, looked up): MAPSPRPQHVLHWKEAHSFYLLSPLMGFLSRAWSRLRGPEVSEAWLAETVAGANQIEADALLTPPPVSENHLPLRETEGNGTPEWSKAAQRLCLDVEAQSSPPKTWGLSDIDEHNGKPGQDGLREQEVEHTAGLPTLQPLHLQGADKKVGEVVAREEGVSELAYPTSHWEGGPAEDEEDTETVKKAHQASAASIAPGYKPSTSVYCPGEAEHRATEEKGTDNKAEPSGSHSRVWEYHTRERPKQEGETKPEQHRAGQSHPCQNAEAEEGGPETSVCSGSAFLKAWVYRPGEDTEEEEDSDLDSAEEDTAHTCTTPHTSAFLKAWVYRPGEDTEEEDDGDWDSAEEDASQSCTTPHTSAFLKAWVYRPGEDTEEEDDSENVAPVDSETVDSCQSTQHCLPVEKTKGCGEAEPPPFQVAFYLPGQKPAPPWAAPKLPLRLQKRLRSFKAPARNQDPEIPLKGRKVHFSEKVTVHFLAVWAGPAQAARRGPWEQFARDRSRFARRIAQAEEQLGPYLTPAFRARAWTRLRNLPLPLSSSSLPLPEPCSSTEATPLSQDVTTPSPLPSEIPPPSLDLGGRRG

Row | Compound | inhibition [1] | inhibition [2]
1 | Cn1c(=O)c(C(=O)CCl)c(N)n(Cc2ccccc2)c1=O | 102% | 97.2%
2 | CS(=O)(=O)c1ccc(C(=O)NCCN2C(=O)S/C(=C\c3cccnc3)C2=O)cc1[N+](=O)[O-] | 102% | 99.2%
3 | CCN(CC)CCNC(=O)c1ccc(NC(=O)c2cccc(S(=O)(=O)N(C)C3CCCCC3)c2)cc1 | 100% | 102%
4 | COc1cc2ccccc2cc1C(=O)N(CCN(C)C)c1nc2c(OC)ccc(OC)c2s1 | 98.2% | 101%
5 | O=C(CN1CCCC1)Nc1ccc(-c2nc3cc(NC(=O)CN4CCCC4)ccc3o2)cc1 | 98.9% | 102%
6 | COc1ccc(C2c3c(ncn(CCCN4CCOCC4)c3=N)Oc3ccc4ccccc4c32)cc1OC (configuration not stated) | 102% | 100%
7 | O=C(CCN1C(=O)/C(=C/c2cccs2)SC1=S)N1CCCCC1 | 96.2% | 94.3%
8 | COc1ccc(-c2cc(C(=O)Nc3ccccc3N3CCOCC3)c3ccccc3n2)cc1OC | 2.08% | 15%
9 | O=C(C[C@H]1C[C@H](C(=O)N2CCCCC2)[C@@]2(CCc3ccccc3)c3[nH]c4ccc(Cl)cc4c3CCN2C1=O)NCCc1ccccn1 | 94% | 93.1%
10 | O=C(c1ccco1)N1CCN(c2ncnc3c2[nH]c2ccc(Br)cc23)CC1 | 99.5% | 98.2%
11 | C[C@@]12C(=O)Nc3cc(Cl)ccc3C(=O)N1[C@H]1c3cc(Cl)ccc3OC[C@@H]1[C@@H]2c1ccccc1 | 32.1% | 36.4%
12 | Cc1c(OCC(=O)NC2CC(C)(C)NC(C)(C)C2)ccc2c1oc(=O)c1ccccc12 | 98% | 101%
13 | CC(C)(C)c1ccc(CN2N=Nc3ccccc3S2(=O)=O)cc1 | 98.8% | 100%
14 | COc1cccc(C(=O)c2sc(NC(C)C)nc2N)c1 | 93.5% | 95.7%
15 | CN(CCOc1ccc(Cl)cc1)C(=O)c1cc(-c2ccco2)nc2ccccc12 | 99.6% | 96.2%
16 | COc1cc(-c2cc(C(=O)Nc3cc(S(=O)(=O)N4CCOCC4)ccc3C)c3ccccc3n2)cc(OC)c1OC | 55.1% | 61.8%
17 | O=C(C(=O)N(Cc1ccccc1)Cc1ccccc1)c1c(-c2ccccc2)[nH]c2ccccc12 | 20.8% | 46.6%
18 | CCc1ccc(O)c(CNCCNCc2cc(CC)ccc2O)c1 | 102% | 101%
19 | CCOC(=O)c1c(NC(=O)CSc2nnnn2-c2ccccc2OCC)sc2c1CC(C)(C)NC2(C)C | 98.8% | 102%
20 | CCOC(=O)c1c(NC(C)=O)sc2c(OCC(O)CNC(C)(C)C)c(Br)ccc12 (configuration not stated) | 102% | 93.7%
21 | O=C(Sc1cccc2cccnc12)c1ccccc1Br | 99.3% | 93.8%

Row | Compound | inhibition [1] | inhibition [2]
22 | CC(C)(C)c1ccc(/C=N/Nc2ccc(C(=O)O)cc2)cc1 | 89% | 98.5%
23 | Oc1cccc(C(Nc2nccs2)c2ccc3cccnc3c2O)c1 (configuration not stated) | 97.4% | 98.7%
24 | COc1ccc(NC(=O)N(C)[C@H]2C[C@H]3c4[nH]c5ccc(-c6cccc(C)c6)cc5c4CCN3C[C@H]2[C@H](C)O)cc1 | 98.4% | 97.1%
25 | CN(C)c1ccc(/C=N/NC(=O)c2nnn(-c3nonc3N)c2COc2ccc(F)cc2)cc1 | 2.41% | -13.2%
26 | COc1cc(C=NO)nc(-c2ccccn2)c1 | 71.9% | 73.1%
27 | OC1(c2ccc(Cl)c(Cl)c2)C[n+]2ccccc2N1Cc1ccccc1 (configuration not stated) | 95% | 101%
28 | COc1ccc2c(c1)C=C([C@@H]1C[C@H]3CN(c4ccccc4)C(=O)[C@]34CCCN14)CO2 | 65.2% | 74%
29 | CN(C)CC1CCC/C(=C/c2ccc(Cl)cc2)C1=O (configuration not stated) | 102% | 98.7%
30 | CN(C)CCNc1ncnc2c1ncn2[C@H]1CN(Cc2ccc(-c3ccccc3)cc2)C[C@@H](CO)O1 | 100% | 101%
31 | O=Nc1c(O)ccc2cc(S(=O)(=O)O)ccc12 | 84.7% | 89.5%
32 | COc1ccccc1CN(C)C(=O)c1cc(-c2cccs2)nc2ccccc12 | 99% | 98.8%
33 | COc1ccc(Nc2oc(COc3ccccc3OC)nc2C#N)cc1 | 69.9% | 88.5%
34 | O=C(Nc1ccc(CN2CCCCC2)cc1)Nc1ccc(Br)cc1Cl | 99% | 101%
35 | Nc1c(C(=O)Nc2cccc(C(=O)O)c2)sc2nc3c(cc12)CCCC3 | 92.6% | 77.5%
36 | COc1ccc(-c2nc(NC(=O)c3n[nH]c(=O)c4ccccc34)sc2C)cc1 | 14% | 30.7%
37 | CC(=O)OCCNc1cc(SCc2ccco2)c2nonc2c1[N+](=O)[O-] | 100% | 98.1%
38 | CN1CCN(CCNC(=O)c2ccc3nc(-c4ccc(F)cc4)c(-c4ccc(F)cc4)nc3c2)CC1 | 99.2% | 98.2%
39 | C[C@@H](NCCCn1cnc2c(OCc3ccccc3)ncnc21)c1cccc2ccccc12 | 94.9% | 101%
40 | OC[C@@H]1[C@@H](c2ccc(Cl)cc2)C(c2cccc(Cl)c2)=NN1c1ccccc1 | 102% | 101%
41 | C/C(=N\N=C(N)N)c1ccc(Cl)cc1Cl | 99.4% | 101%
42 | Cc1nc(N2CCN(c3ccccc3O)CC2)c2c(-c3ccccc3)csc2n1 | 94.8% | 94%

Row | Compound | inhibition [1] | inhibition [2]
43 | CN1Cc2c(N3CCOCC3)nc3sc(C(=O)c4ccc(Br)cc4)c(N)c3c2CC1(C)C | 99% | 101%
44 | COC(=O)c1ccccc1-c1ccc(/C=N/Nc2nc(N3CCCC3)nc(N3CCCC3)n2)o1 | 100% | 102%
45 | NC(N)=N/N=C/c1ccc(Cl)cc1Cl | 97.7% | 99.1%
46 | CC1=NN(c2cccc(C(=O)O)c2)C(=O)/C1=C\C=C/c1ccccc1 | 86.8% | 99.5% [run 2, dose range 1, at 50 µM]
47 | CCN1CCCC1CN(Cc1cc2ccc(C)cc2[nH]c1=O)C(=S)Nc1ccc(OC)cc1 (configuration not stated) | 102% | 99.5%
48 | CC(C)NC(=O)NC(=O)COC(=O)c1c2c(nc3ccccc13)CCC2 | 101% | 93.6%
49 | COc1ccc(C[C@H]2CN3C(=NC[C@@H]3Cc3ccc(O)cc3)N2C[C@H](C)NC(=O)c2ccc(C)c(Br)c2)cc1 | 102% | 102%
50 | CCN(c1ccccc1)S(=O)(=O)c1ccc(C(=O)N(CCCN(C)C)c2nc3cc4c(cc3s2)OCO4)cc1 | 97.6% | 99%
51 | O=C1NC(Cc2ccc(O)cc2)c2nc3ccc(F)cc3c(=O)n2-c2cc3ccccc3cc21 (configuration not stated) | 100% | 95.8%
52 | Cc1ccc(C(=O)N(CCCN(C)C)c2nc3ccc(Cl)cc3s2)cc1C | 99.5% | 101%
53 | CCc1nc(Nc2ccc(N3CCN(C(C)=O)CC3)cc2)c2oc3ccccc3c2n1 | 101% | 99.9%
54 | CN(C)CCCN(C(=O)c1ccc(S(=O)(=O)N(C)Cc2ccccc2)cc1)c1nc2cc3c(cc2s1)OCO3 | 100% | 99.3%
55 | CCc1ccc(OCCNc2cc(N3CCNC(C)C3)ccc2[N+](=O)[O-])cc1 (configuration not stated) | 99.6% | 101%
56 | COc1ccc(S(=O)(=O)N2c3ccccc3OCC2c2ccccc2)cc1 (configuration not stated) | -135% | -3.52%
57 | CSc1ccc2c(c1)C(N1CCN(C)CC1)Cc1ccccc1S2 (configuration not stated) | 102% | 98.9%
58 | CC(C)c1ccc(/C=N/Nc2ccc(C(=O)O)cc2)cc1 | 89.9% | 84%
59 | Cc1cccc(CN2C(=O)/C(=C\c3ccc(C(=O)NCCN4CCOCC4)cc3)Sc3ccccc32)c1 | 102% | 99.5%
60 | O=C(C[n+]1ccc(-c2cc(C(=O)Nc3cccc(C(F)(F)F)c3)c3ccccc3n2)cc1)c1cccc([N+](=O)[O-])c1 | 101% | 102%
61 | COc1cccc2c1C(=N)c1c(O)c3c(c(O)c1C2=O)CC(O)(C(C)=O)CC3OC1CC(N)C(O)C(C)O1 (configuration not stated) | 99.1% | 102%
62 | COc1ccc(CNC(=O)Nc2nc(C(N)Cc3ccc(F)cc3)cs2)cc1 (configuration not stated) | 102% | 101%
63 | COC(=O)CSC1=NS(=O)(=O)c2ccccc21 | 66.3% | 98%

Row | Compound | inhibition [1] | inhibition [2]
64 | CCOC(=O)c1cnc2c(cnn2C)c1NCCCN(C)C | 80.7% | 88.6%
65 | CCOC(=O)c1ccc(NC(=O)C2CCCN(S(=O)(=O)c3ccc(F)cc3)C2)cc1 (configuration not stated) | 97.3% | 100%
66 | COc1ccc(CCn2c(=N)c(C(=O)NC3CCCC3)cc3c(=O)n4cccc(C)c4nc32)cc1 | 44.4% | 47.1%
67 | O=S(=O)(c1cccs1)N1CCN(c2ccnc3cc(Cl)ccc23)CC1 | 83.3% | 90.7%
68 | COc1ccc(CC(N)c2csc(Nc3cccc(OC)n3)n2)cc1 (configuration not stated) | 98.9% | 100%
69 | Cc1cc(/C=c2/sc3nc4ccccc4n3c2=O)c(C)n1-c1ccccn1 | 84.1% | 84.5%
70 | O=S(=O)(N[C@H]1C[C@@H](NS(=O)(=O)OCC(Cl)(Cl)Cl)C2CCCCC21)OCC(Cl)(Cl)Cl (some centres not stated) | 99.2% | 101%
71 | C[C@@H]1[C@H]2[C@@H]3CC[C@@H](C3)[C@H]2CN[C@H]1c1cn(Cc2ccccc2)c2ccccc12 | 99.2% | 102%
72 | O=C(Cn1ncc(Cl)c(Cl)c1=O)N1CCN(Cc2ccccc2)CC1 | 95.2% | 98.8%
73 | COc1ccccc1CNC(=O)c1c(N)n(CCCN2CCOCC2)c2nc3ccccc3nc12 | 99.1% | 99%
74 | CCCC(=O)NC(c1cccc([N+](=O)[O-])c1)c1ccc2cccnc2c1O (configuration not stated) | 75.7% [run 1, dose range 1, at 50 µM] | 98.9%
75 | CCOC(=O)c1c(NC(C)=O)sc2c(OCC(O)CN(CC)CC)c(Br)ccc12 (configuration not stated) | 102% | 98.6%
76 | COc1ccc(-c2cc(C(=O)N3CCN(c4ncccn4)CC3)c3ccccc3n2)c(OC)c1 | 70% | 47.8%
77 | CN[C@H]1C[C@H]2c3[nH]c4ccc(-c5cccc(C)c5)cc4c3CCN2C[C@H]1[C@H](C)O | 99% | 100%
78 | CCCOc1ccc(NC(=O)CC2C(=O)N(CC)C(=S)N2CCCN2CCN(Cc3ccccc3)CC2)cc1 (configuration not stated) | 98.9% | 101%
79 | CCOC(=O)c1sc2nc(CSc3ccccc3)nc(N3CCCN(C)CC3)c2c1C | 101% | 99%
80 | Cn1nnnc1Sc1ncnc2scc(-c3ccsc3)c12 | 102% | 102%
81 | CC1(C)CC(NCCN2CCN(C3=CC(=C(C#N)C#N)CC(C)(C)C3)CC2)=CC(=C(C#N)C#N)C1 | 19.6% | 44%
